Sfp PPTase inh: Sfp phosphopantetheinyl transferase inhibition. Q9F4F7. Biochemical Sfp PPTase activity, qHTS. Potency, µM, for inactives: largest response in the series, negative = inhibition, usual class: inhibitors. 310,000 compounds, 3.5% hits. AID 1490;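 further: the enzyme is Sfp with the accession as filed and its product quenches rhodamine fluorescence; 0% = enzyme reaction without inhibitor and -100% = no enzyme wells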
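With Hepes-Na pH 7.6 buffer containing 10 mM MgCl2, Sfp (15 nM) modified BHQ-2-YbbR (12.5 uM) using rhodamine-CoA (5 uM). Two reads 30 minutes apart at 525/598 nm yielded each well's rate.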
G9a block: G9a (human) methyltransferase inhibition | 350,000 compounds, 8.8% hits | G9a H3K9 monomethylation, AlphaScreen, 2 h | Potency, µM (top dose mostly 102 µM), inactives show at the highest dose activity, negative = inhibition, hits mostly inhibitors | AID 504332 | Q96KQ7; further: on the % scale 0 is the no-effect control and ±100 the full control effect; nearly all actives have a fitted effect of over 75% in size
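Readings reflect AlphaScreen signal from monomethyl-H3K9 antibody detection. HMT at 20 nM; substrate b-H3K9 500 nM; cofactor SAM 20 uM; 2 h RT reaction; compounds tested as titrations in qHTS with 15 min preincubation.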
JMJD2A Tudor inh: JMJD2A Tudor domain (human) inhibition. O75164. AlphaScreen JMJD2A-Tudor / H3K4me3 peptide binding. Potency, µM (doses to about 114 µM), inactives show at the top dose activity change, negative = inhibition, usual class: inhibitors. 390,000 compounds, 4.4% hits; further: on the % scale 0 is the no-effect control and ±100 the full control effect; nearly all actives have a fitted effect of over 50% in size
HP1b binding inh: blocks HP1-beta chromodomain binding to methylated histone tails | AlphaScreen HP1-beta / biotin-H3K9me3 peptide binding | Potency, µM (highest dose often 114 µM), without a hit: top-dose activity change, negative = inhibition, most hits filed as inhibitors | 390,000 compounds, 0.56% hits; further: nearly all actives have a fitted effect of over 70% in size
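HP1-beta protein (50 nM final) preincubated 30 min at room temperature with biotinylated H3(1-18)K9me3 peptide (50 nM) in PBS pH 7.4, 0.01% Tween-20, then compound added for 30 min. AlphaScreen streptavidin donor/nickel chelate acceptor beads (10 ug/mL final), 30 min dark, luminescence read.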
BAZ2B block: blocks human BAZ2B | Q9UIF8 | AlphaScreen BAZ2B-H3K14Ac peptide displacement | Potency, µM (highest dose often 114 µM), for the others: top-dose activity change, negative = inhibition, hits mostly inhibitors | 360,000 compounds, 4.4% hits; further: on the % scale 0 is the no-effect control and ±100 the full control effect; nearly all actives have a fitted effect of over 60% in size
Target sequence (Q9UIF8 whole entry, looked up): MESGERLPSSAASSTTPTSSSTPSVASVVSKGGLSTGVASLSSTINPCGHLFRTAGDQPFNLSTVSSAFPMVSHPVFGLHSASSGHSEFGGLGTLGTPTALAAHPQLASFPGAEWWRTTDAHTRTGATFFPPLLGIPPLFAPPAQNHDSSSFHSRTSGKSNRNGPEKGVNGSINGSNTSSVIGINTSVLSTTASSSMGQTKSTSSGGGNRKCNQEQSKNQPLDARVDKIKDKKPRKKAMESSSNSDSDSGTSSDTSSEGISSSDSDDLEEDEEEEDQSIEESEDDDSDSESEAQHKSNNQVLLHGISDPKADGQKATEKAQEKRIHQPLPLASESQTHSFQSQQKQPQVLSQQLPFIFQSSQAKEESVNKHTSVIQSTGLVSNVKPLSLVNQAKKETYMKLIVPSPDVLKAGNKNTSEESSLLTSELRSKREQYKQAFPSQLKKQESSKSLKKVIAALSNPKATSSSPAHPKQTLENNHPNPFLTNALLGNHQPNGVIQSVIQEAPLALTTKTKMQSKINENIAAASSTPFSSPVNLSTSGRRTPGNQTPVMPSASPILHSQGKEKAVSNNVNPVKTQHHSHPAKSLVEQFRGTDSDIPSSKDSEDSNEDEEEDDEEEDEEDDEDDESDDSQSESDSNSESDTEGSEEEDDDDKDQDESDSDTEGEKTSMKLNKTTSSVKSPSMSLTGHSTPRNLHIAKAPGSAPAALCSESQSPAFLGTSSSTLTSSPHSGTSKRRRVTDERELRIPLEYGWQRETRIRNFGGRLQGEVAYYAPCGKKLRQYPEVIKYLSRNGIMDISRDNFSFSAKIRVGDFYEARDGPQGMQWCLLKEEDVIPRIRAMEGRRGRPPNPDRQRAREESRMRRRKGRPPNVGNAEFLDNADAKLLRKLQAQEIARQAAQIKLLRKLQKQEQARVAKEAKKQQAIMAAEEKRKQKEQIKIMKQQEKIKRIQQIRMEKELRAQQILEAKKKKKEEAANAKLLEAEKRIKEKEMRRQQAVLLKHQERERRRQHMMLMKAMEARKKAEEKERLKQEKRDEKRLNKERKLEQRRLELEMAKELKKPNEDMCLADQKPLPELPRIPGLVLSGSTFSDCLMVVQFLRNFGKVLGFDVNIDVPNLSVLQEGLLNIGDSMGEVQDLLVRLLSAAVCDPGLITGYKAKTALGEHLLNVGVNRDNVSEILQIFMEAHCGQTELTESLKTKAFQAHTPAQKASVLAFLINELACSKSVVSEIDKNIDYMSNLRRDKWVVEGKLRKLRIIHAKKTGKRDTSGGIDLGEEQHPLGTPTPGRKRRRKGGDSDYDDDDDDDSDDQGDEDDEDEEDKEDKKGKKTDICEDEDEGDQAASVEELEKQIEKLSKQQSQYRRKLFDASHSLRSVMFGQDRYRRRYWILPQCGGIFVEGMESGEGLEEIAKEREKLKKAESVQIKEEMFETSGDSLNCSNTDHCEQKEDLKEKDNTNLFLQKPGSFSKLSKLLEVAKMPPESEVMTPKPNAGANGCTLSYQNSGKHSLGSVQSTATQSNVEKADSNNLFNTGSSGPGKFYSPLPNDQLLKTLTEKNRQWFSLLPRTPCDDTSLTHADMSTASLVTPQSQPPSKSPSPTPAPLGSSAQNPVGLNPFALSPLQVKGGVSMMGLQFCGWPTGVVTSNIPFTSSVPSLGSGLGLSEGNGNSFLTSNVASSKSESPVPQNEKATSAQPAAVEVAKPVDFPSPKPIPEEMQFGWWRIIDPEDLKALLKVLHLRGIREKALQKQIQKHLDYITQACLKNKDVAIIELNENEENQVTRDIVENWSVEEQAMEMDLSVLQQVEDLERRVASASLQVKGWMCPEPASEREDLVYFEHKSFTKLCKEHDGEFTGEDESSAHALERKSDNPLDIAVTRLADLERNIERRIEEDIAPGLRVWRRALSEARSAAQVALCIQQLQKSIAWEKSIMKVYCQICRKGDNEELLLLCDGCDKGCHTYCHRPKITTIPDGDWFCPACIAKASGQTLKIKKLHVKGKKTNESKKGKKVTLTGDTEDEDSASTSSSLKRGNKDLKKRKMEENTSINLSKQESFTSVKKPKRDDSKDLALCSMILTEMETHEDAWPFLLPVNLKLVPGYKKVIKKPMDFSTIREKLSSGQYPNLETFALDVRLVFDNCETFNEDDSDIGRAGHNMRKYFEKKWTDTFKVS
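AlphaScreen displacement: compounds (up to 110uM) incubated 30 min at room temperature with a preformed 50 nM BAZ2B/50 nM biotinylated H3K14Ac peptide complex in PBS pH 7.4 with Tween-20. Donor and acceptor beads at 10 ug/mL final added, 20 min light-protected before reading.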
PLK1 PBD inh: PLK1 (human) polo-box domain binding inhibition; P53350; Potency, µM, for inactives: max response, negative = inhibition, actives largely listed as inhibitors; Plk1 PBD binding of FITC phosphopeptide, fluorescence polarization; 360,000 compounds, 2.8% hits; further: series mostly up to about 57 µM; on the % scale 0 is the no-effect control and ±100 the full control effect; nearly all actives have a fitted effect of over 65% in size
* = called active by the depositor; ? = inconclusive; / = no result shown; [ ] = another dose, or the depositor's remark. This is a sample that favours compounds with a hit; in the whole collection about 12% have one here. The call rests on the fitted dose curve; in most records, active means well fitted curve in the direction sought with a large enough effect; inconclusive means small, poorly fitted or top-dose-only effect, or another doubt; inactive means no such curve, though single readings can be large; an effect the other way counts as inactive or inconclusive. Potency means the concentration at half of the fitted maximal effect.

SMILES | Sfp PPTase inh | G9a block | JMJD2A Tudor inh | HP1b binding inh | BAZ2B block | PLK1 PBD inh
COCCN(C(=O)COC(=O)c1cccc2ccccc12)c1c(N)n(Cc2ccccc2)c(=O)[nH]c1=O | -7% | / | -12% | 21% | -20% | -1%
CCc1ccccc1NC1=NCC(=O)N1Cc1ccc2c(c1)OCO2 | 4% | -25%[59 µM] | -34%[11.4 µM] | 2% | -4% | 30µM*
COc1ccc(-n2ncc3c2CC(C)(C)CC3NC(=O)CCCN2CCCC2=O)cc1 (centres undefined) | 16% | 11% | -9% | 19% | 16% | 0%
C=CCN1C(=O)/C(=C/c2ccc(-c3ccc(F)cc3)o2)SC1=S | 56µM* | ? | ? | -20% | ? | -11%
Cc1[nH]c2ccccc2c1/C=N/NC(=O)c1cc(C(C)(C)C)[nH]n1 | 2% | / | -23% | -4% | 71µM* | -12%
NS(=O)(=O)c1ccc(CNC(=O)/C=C/c2ccccc2)cc1 | 6% | ? | -8%[11.4 µM] | 1% | -2%[57.1 µM] | 27µM*
C=CCn1c(C2CCCCC2)n[nH]c1=S | 10% | 20µM* | 5.6µM* | 20% | -21% | -15%
COc1cc2c(cc1OC)CN(CC(=O)Nc1ccc(S(=O)(=O)N(C)C)cc1)CC2 | 2% | 8% | -28% | -3% | / | -6%
CCOC(=O)c1c(-c2ccsc2)csc1N | 56µM* | 48%[59 µM] | ? | -22% | 15% | -10%
Cc1ccccc1C(=O)NCC(=O)OCC(=O)NC(C)C1CC2CCC1C2 (centres undefined) | / | 20%[59 µM] | 1% | 25% | 5% | -1%
COc1cc(NC2c3ncccc3C(=O)N2Cc2ccco2)cc(OC)c1OC (centres undefined) | -30% | 35µM* | -20% | 20% | -8% | ?
O=c1c2c3nc4ccccc4nc3n(-c3ccc4c(c3)OCCO4)c2ncn1CC1CCCO1 (centres undefined) | -8% | 6% | / | / | -6% | /
COC(=O)c1ccc(C)c(NC(=O)CCc2ccc(OC)cc2)c1 | 89µM* | -6%[59 µM] | -18% | 22% | -6% | -8%
C[C@@H](CSc1ccc(Br)cc1)CN1CC[C@H](O)CCC1=O | / | 1%[2.33 µM] | -15% | 44% | 6% | -16%
CCCCNC(=O)c1cc2c(-c3ccc(Cl)cc3)nn(C)c2s1 | 15% | 19% | -3% | 56% | -5% | -1%
CC(=O)Oc1ccc(/C=N/NS(=O)(=O)c2ccccc2)cc1 | -4% | 8%[59 µM] | -15% | 34% | -8% | -1%
Cc1oc(C)c2c(=O)ccc3c(c12)OC(N)=C(C#N)C3c1ccc(F)cc1 (centres undefined) | ? | ? | -11%[11.4 µM] | ? | 56µM* | ?
CCOC(=O)c1sc2nc(OCCN3CCOCC3)cc(C)c2c1N | / | / | / | / | / | -3%
O=c1c2cc(F)ccc2sn1-c1ccccc1 | / | 0%[0.501 µM] | 8.9µM* | 1% | 10µM* | 1.1µM*
COc1ccccc1N(CC(=O)N1CCC(C)CC1)S(=O)(=O)c1ccc(C)cc1 | / | 1%[59 µM] | 4% | 34% | -3% | /
Cc1cc2oc(=O)cc(CN3CCC(C)CC3)c2cc1Cl | -3% | -16%[59 µM] | 5% | 41% | 0% | -2%
CCOC(=O)C1CCN(C(=O)c2cc3ccc4ccc(C)[nH]c4c3n2)CC1 | / | 14µM* | -20% | -2% | 3%[57.1 µM] | /
CCN(CC)c1ccc(/C=C2/C(=O)c3ccc(C(=O)O)cc3C2=O)cc1 | ? | 13µM* | ? | 35µM* | 25µM* | 6%
CCOc1ccc(/C=C/C(=O)Nc2sc3c(c2C(=O)OC)C(C(=O)OC)CC3)cc1 (centres undefined) | / | 1.1µM* | 56µM* | ? | ? | /
COc1cc(/C=N/NC(N)=O)cc([N+](=O)[O-])c1O | -2% | ? | -24% | -17% | ? | -9%
SMILES | Sfp PPTase inh | G9a block | JMJD2A Tudor inh | HP1b binding inh | BAZ2B block | PLK1 PBD inh
O=c1[nH]c2ccccc2n2c(=S)[nH]nc12 | -29% | / | 3.5µM* | -28% | -15% | -10%
O=[N+]([O-])c1ccc(OCCN2CCCCCC2)cc1 | 4% | 32µM* | 2.8µM* | ? | 50µM* | 0%
CCOC(=O)c1c(NC(=O)C(C)Sc2cccc[n+]2[O-])sc2c1CCN(Cc1ccccc1)C2 (centres undefined) | 17% | 8.9µM* | ? | -10% | -10% | 15%
CCOC(=O)c1c(NC(=O)CSc2ncccn2)sc2c1CCN(Cc1ccccc1)C2 | -21% | ? | 22µM* | -14% | ? | 24µM*
Cc1ccc(NC(=S)Nc2ccccn2)cc1C | -4% | / | 4% | 46% | -14% | -19%
CN(C)CCC(c1ccccc1)c1ccccn1 (centres undefined) | -1% | -4%[59 µM] | -7% | 19% | ? | 3%
CSC1=C(C#N)C(=O)NC(c2ccc(Cl)cc2)S1 (centres undefined) | -14% | 32µM* | -20% | -4% | ? | 7.5µM*
Cc1nc2nc(SCC(=O)NCCCN3CCCCC3)nn2c(C)c1Cc1ccccc1 | 12% | 7% | 6% | 8% | -13% | -6%
O=c1ccc2cc3c([nH]c4ccc(Br)cc43)oc-2c1O | 22µM* | ? | / | / | 45µM* | /
O=C(O)c1ccc(N/N=C/c2ccc3c(c2)OCO3)cc1 | -1% | / | -16% | 22% | -22% | 0%
O=C1N=c2ccccc2=C1c1sc(Nc2cccc(O)c2)nc1O | -25% | ? | ? | -15% | 56µM* | -10%
Cc1cccc(-n2nnnc2S(C)(=O)=O)c1 | / | -8%[59 µM] | -15% | 76% | -2% | /
CCc1ccc(OC(=O)CSc2nnc(-c3ccc(OC)c(OC)c3)o2)cc1 | / | -25%[59 µM] | -6% | 23% | ? | /
COc1ccc(Nc2ccccc2N)cc1 | -30% | 16µM* | 45µM* | ? | 35µM* | 6%
CCc1ccc(C(O)c2ncc(-c3cccc(OC)c3)[nH]2)cc1 (centres undefined) | / | / | / | / | / | 6%
CC1CCCCC12NC(=O)N(CC(=O)OCc1cccc(F)c1)C2=O (centres undefined) | / | 16%[12.7 µM] | 7% | 37% | -4% | 3%
Cc1ccc(-n2cnc3cc(C(=O)NCc4ccccc4Cl)ccc32)c(C)c1 | / | -37%[59 µM] | -29% | 3% | ? | /
COc1cc(C(=O)O)ccc1Cl | 32% | ? | -10%[11.4 µM] | 72% | -33% | -2%
CCOC(=O)c1c(-c2ccc(C)o2)csc1NC(=S)NC(=O)N(C)C | 56µM* | ? | ? | ? | 45µM* | ?
CCn1c(CC(=O)Nc2ccc(C)cc2)nnc1SCC(=O)NCc1ccccc1 | 15% | 20%[12.7 µM] | -8% | 33% | -2% | -4%
C1CN(CC23CC4CC(CC(C4)C2)C3)CCO1 | -5% | 7.9µM* | 0% | 31% | 4% | -11%
COc1ccc(-n2c(=O)[nH]cc(C(=O)Nc3ccc4c(c3)OCCO4)c2=O)cc1OC | 12% | ? | 3% | 23% | -15% | -4%
COc1ccc(CCNC(=O)C(=O)NCC(c2cccnc2)N2CCN(c3ccccc3)CC2)cc1 (centres undefined) | / | -28%[59 µM] | -16% | 46% | -37% | /
